Experimental data published in PubChem BioAssay (NCI).
The panel holds about 83,000 compounds, 20% with a hit somewhere; the sample as a whole holds those more often.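 48-hour exposure, single concentration, 96-well plates; percent growth endpoint where 0 means no net growth. Active: below 10.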 A number with no mark means an inactive call. Calls of active or inactive are those of the source.

System: HCC-2998 colon
Experiment: NCI-60 one-dose screen, 48 h (100 = growth as untreated, 0 = no growth, -100 = all killed)
Conditions: 10 µM unless noted
Protocol: Growth inhibition of the HCC-2998 human tumor cell line is measured as a screen for anti-cancer activity. Cells are grown in 96 well plates and exposed to the test compound for 48 hours. Compounds are tested at a single concentration, which is 10^-5 M for most compounds. The reported endpoint is percent growth (GI% or GIPRCNT), where numbers from 0 - 100% represent growth inhibition, and numbers from -100% - 0 represent cell death. For example, a value of 40 represents 60% growth inhibition. A value of 0 means no net growth occurred over the course of the experiment. A value of -40 indicates 40% of cells at the beginning of the experiment died by the end of the experiment. A value of -100 means all cells are dead at the end of the experiment.
NCI-60 Human Tumor Cell Lines Screen was performed using the standard one-dose NCI protocol, which is described in more detail at https://dtp.cancer.gov/discovery_development/nci-60/default.htm.
Compounds with GIPRCNT values below 10 were considered active. Activity score was based on GIPRCNT using the following formula: […]
Score is 0 for GIPRCNT values of 100 or above, 50 for GIPRCNT values of 0, and 100 for GIPRCNT values of -100.

SMILES | growth
COc1cc(-c2ccc(-c3ccc(C(=N)N)s3)s2)cc(OC)c1OC | 49.7%
Nc1ccc(Cl)c2c(=O)c3ccccc3[nH]c12 | 88.6%
CCOC(=O)c1c(NC(=S)Nc2ccc([N+](=O)[O-])cc2)sc2c1CCCCC2 | 96.8%
C#C[C@]1(O)CC[C@H]2[C@@H]3CC=C4c5sc(-c6cccc(C)c6)nc5CC[C@]4(C)[C@H]3CC[C@@]21C | 72.5%
Cc1ccc(-c2nn(CC(=O)N3CCOCC3)c(N)c2C#N)cc1 | 102%
CCCCCCC/C=N/NC(=O)c1ccc(-n2cc(-c3ccccc3)nn2)cc1 | 88%
COc1cccc(/C=C2\CCc3ccccc3C2=O)c1 | 94.7%
CCCN1C2CCC1/C(=C\c1ccc(OC)cc1)C(=O)/C2=C/c1ccc(OC)cc1 | 91.9%
Cn1ccnc1C(=O)/C=C/c1ccc(C(=O)Nc2ccccc2F)cc1 | 88%
CCCN1C(=O)N(CCC)C2C1NC(=S)N2/N=C/C=C/c1ccccc1OC (stereo not given) | 20.3%
COc1ccc(-c2cn(Cc3ccc4c(Br)cc(Br)c(O)c4n3)nn2)cc1 | 101%
COc1ccccc1/C=C/C1=C(C)CCC(c2ccccc2OC)C1C (stereo not given) | -12.5% (active)
Cc1nn(C)c2ncnc(Nc3ccccc3Br)c12 | 108%
CC(=O)c1ccc(Nc2nccc(-c3ccc(Cl)cc3)n2)cc1 | 114%
CCOC(=O)C1=CCC(n2cc(F)c(=O)[nH]c2=O)O1 (stereo not given) | 103%
N=C(N)c1ccc(-c2ccc(-c3ccccc3)s2)nc1 | 58.9%
O=C1CC2C=CCN2C=C1NC(=O)c1ccccc1 (stereo not given) | 101%
CCOC(=O)/C(=C\c1ccccc1Cl)P(=O)(OCC)OCC | 94.5%
O=C(CN1C(=O)NC2NC(=O)NC21)N/N=C/c1cccc([N+](=O)[O-])c1 (stereo not given) | 118%
FC(F)(F)c1cc(N2CCCCC2)nc(NCCCNc2ccnc3cc(Cl)ccc23)n1 | 37.5%

SMILES | growth
CCOC(=O)CC1CSC(N/N=C(/C)c2cccc(C(F)(F)F)c2)=N1 (stereo not given) | 101%
CCOc1ccccc1NC(=O)CCC(=O)OC | 99.5%
O=C(NS(=O)(=O)c1ccccc1)n1cc(-c2ccncc2)c(-c2cc(O)cc(Cl)c2)n1 | 128%
O=C(Nc1ncc(Cc2ccccc2)s1)c1cc(-c2ccccc2)nc2ccccc12 | 99.2%
COc1ccc(-c2ccc(-c3ccc(C(=N)N)nc3)s2)cc1 | -44.9% (active)
[2H]C([2H])([2H])Oc1ccc(/C=C/C(=O)/C=C(/C=C/c2ccc(OC([2H])([2H])[2H])c(OC([2H])([2H])[2H])c2OC([2H])([2H])[2H])OB(F)F)c(OC([2H])([2H])[2H])c1OC([2H])([2H])[2H] | 120%
CO[C@H]1/C=C/O[C@@]2(C)Oc3c(C)c(O)c4c(O)c(c5c(nc6cc(C)ccn65)c4c3C2=O)NC(=O)/C(C)=C\C=C\[C@H](C)[C@H](O)[C@@H](C)C(O)[C@@H](C)[C@H](OC(C)=O)[C@@H]1C (stereo not given in full) | 106%
Cc1ccc(C2(C)NC(=O)N(CC(=O)Nc3cccc(C)c3)C2=O)cc1 (stereo not given) | 102%
CCN1CCN(CCOc2ccc(CNc3ccc4nc(CCC5CCCCC5)[nH]c4c3)cc2)CC1 | 4.19% (active)
CCCCCCCCCCCCCCCCCCOc1ccccc1CC(=O)OCC[N+]1(C)CCCCC1 | 40.3%
COc1ccc(-c2nc(SCCC(C)C)nc(N/N=C(/C)c3ccc(N)cc3)c2C#N)cc1 | 97.4%
O=c1ccc2nc(-c3ccccc3)nn(-c3ccccn3)c-2c1 | 103%
Cc1cc([N+](=O)[O-])ccc1NC(=O)c1ccc2c(c1)nc(-c1ccccc1)n2C1CCCCC1 | 88.3%
CCN1CCN(C(=O)[C@]23CC[C@@H](C)[C@H](C)[C@@H]2C2=CC[C@@H]4[C@@]5(C)C/C(=C/c6ccncc6)C(=O)C(C)(C)[C@@H]5CC[C@@]4(C)[C@]2(C)CC3)CC1 | -28.9% (active)
C=C(C)[C@@H]1CC[C@]2(COCCCNCCCN)CC[C@]3(C)[C@H](CC[C@@H]4[C@@]5(C)CC[C@H](OCCCN)C(C)(C)[C@@H]5CC[C@]43C)[C@@H]12 | -24.8% (active)
Nc1n[nH]c2cccc(C#Cc3cccc(C(=O)Nc4ccc(Cl)c(C(F)(F)F)c4)c3)c12 | 49.4%
O=C1/C(=C/c2ccc(Br)cc2)COc2ccc(O)cc21 | 89.8%
CC1(C)CC[C@]2(CO)CC[C@]3(C)[C@H](CC[C@@H]4[C@@]5(C)CC[C@H](O)C(C)(C)[C@@H]5CC[C@]43C)[C@H]2[C@H]1O | 101%
O=c1n(C2OC(CO)C(O)C2O)ccc2nccn12 (stereo not given) | 110%
N#CC1=C(N)Oc2c(ccc3ccccc23)C1c1cc2ccccc2n2nnnc12 (stereo not given) | 46.9%
